# PubChem BioAssay (NCATS)
# Values without a mark were called inactive. Inconclusive results are not listed. A call without a number means that no potency is given here. Activity calls are given as the source filed them. Unless noted, calls follow the shape of the dose curve; as a rule, active = well fitted curve in the direction sought with a large enough effect; inconclusive = small, poorly fitted or top-dose-only effect, or another doubt; inactive = no such curve, though single readings can be large; an effect the other way counts as inactive or inconclusive.
# Assays:
# [1] = Cell Viability - BJ (AID 421; calls by dose curve;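 also: potency is read from the fitted curve at half-maximal effect; cells exposed to compound for 40 hours at 37 °C before readout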); conditions: BJ fibroblast viability, qHTS
# Outline: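 Quantitative HTS: ATP depletion in BJ cells after 40 hr compound exposure in complete culture medium, detected with CellTiter-Glo; AC50 from standard Hill fits.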
# [2] = Cell Viability - Jurkat (AID 426;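 active = dose-dependent loss of cell ATP signal giving a full or clear fitted curve, ranked by lower potency value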;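 also: potency is read from the fitted curve at half-maximal effect; cells exposed to compound for 40 hours at 37 °C before ATP read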); conditions: qHTS
# Outline: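 Seed 5000 Jurkat E6-1 cells/well; add compound; incubate 40 hr at 37 °C; add CellTiter-Glo; wait 20 min at room temperature; read luminescence. Fit concentration-response with Hill equation for AC50.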
# [3] = Cell Viability - Hek293 (AID 427;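 active = compounds whose dose-response curve shows a full or clear partial loss of cell viability, called from curve shape rather than a numeric limit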;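 also: potency is read from the fitted curve at half-maximal effect; cells exposed to compound for 40 hours at 37 °C before reading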); conditions: qHTS
# Outline: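 AC50 values derive from Hill-modelled concentration-response of ATP-based luminescence, normalized between DMSO-only and 100 uM tamoxifen controls. Cells were exposed in complete culture medium for 40 hr at 37 °C before detection.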
# [4] = Cell Viability - HepG2 (AID 433; calls by dose curve;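 also: potency is read from the fitted curve at half-maximal effect; cells exposed to compound for 40 hours; potency for ATP loss meaning cytotoxicity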); conditions: qHTS
# Outline: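 Cytotoxicity read as ATP loss (CellTiter-Glo luminescence) after 40 hr compound exposure of HepG2, 1500 cells/well, 37 °C. AC50 by Hill equation; 0% set by DMSO, 100% inhibition by 100 uM tamoxifen.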
# [5] = Cell Viability - SK-N-SH (AID 435; calls by dose curve; also: potency is read from the fitted curve at half-maximal effect); conditions: SK-N-SH neuroblastoma cell viability qHTS
# Outline: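 qHTS cytotoxicity: CellTiter-Glo ATP luminescence after 40 h compound exposure of human neuroblastoma SK-N-SH cells at 37 °C. AC50 derived by Hill-equation fitting, with DMSO as basal and 100 uM tamoxifen as full inhibition.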
# [6] = Cell Viability - Renal Proximal Tubule (AID 545); conditions: renal proximal tubule cells viability; series mostly up to 91.7 µM;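 also: cells exposed to compound for 40 hours; nearly all actives have a fitted effect of over 40% in size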
# Outline: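 Viability taken as intracellular ATP (CellTiter-Glo luminescence) after 40 hr, 37 °C compound treatment of primary proximal tubule cells from rat kidney, 1000 cells/well; Hill-equation fits of qHTS concentration-response data gave AC50.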
# [7] = Cellular Toxicity (caspase-3) MRC-5 (AID 659); conditions: MRC-5 cells, luminescence, normalized: DMSO 0%, 10 µM staurosporine 100%; series mostly up to 91.7 µM
# Outline: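 Luminescence from caspase-cleaved aminoluciferin substrate (Caspase-Glo 3/7, 1 hr RT) reports caspase 3/7 activity in MRC-5 lung fibroblasts after 16 hr compound exposure. Normalized to DMSO basal and 10 uM staurosporine as 100%; AC50 from Hill fits.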
# [8] = Cellular Toxicity (caspase-3) N2a (AID 665); conditions: N2a cells, luminescence, normalized: DMSO 0%, 10 µM staurosporine 100%; series mostly up to 92.2 µM;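 also: compound exposure lasted 16 h at 37 °C before readout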
# Outline: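 Plated mouse neuroblastoma N2a cells received titrated compounds for 16 h in complete medium. Caspase activity was then detected with a peptide-aminoluciferin luminescent reagent.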
# [9] = Cellular Toxicity (caspase-3) Renal Proximal Tubule (AID 667); conditions: renal proximal tubule cells; series mostly up to 91.7 µM;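 also: cells exposed to compound for 16 hours at 37 °C before detection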
# Outline: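 Caspase 3/7 activation measured by luminescent aminoluciferin release in primary rat proximal tubule cells after 16 hr compound exposure at 37 °C. AC50 from Hill-fitted concentration-response, scaled between DMSO and 10 uM staurosporine.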
# [10] = MultiTox-Fluor Cytotoxicity Assay - LYMP1-002 - Live Cells (AID 955); conditions: LYMP1-002 lymphoblastoid live-cell protease fluorescence viability; series mostly up to 46.1 µM
# Outline: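 Cytotoxicity in the human lymphoblastoid line LYMP1-002 is measured as loss of live-cell protease activity after 16 h treatment in complete culture medium. AC50 is derived from Hill-equation fits of qHTS concentration-response data.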
# [11] = Cell Viability - LYMP2-021 (AID 974); conditions: LYMP2-021 lymphoblastoid cells viability; series mostly up to 92.2 µM;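 also: compound exposure lasts 24 hours at 37 °C; nearly all actives have a fitted effect of over 55% in size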; also: potency is read from the fitted curve at half-maximal effect
# Outline: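 Concentration-response cytotoxicity in a human lymphoblastoid line: 24 hr treatment at 37 C in complete culture medium, tetraoctylammonium bromide as positive control, luminescent ATP quantitation as viability measure.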
# [12] = Cell Viability - LYMP2-016 (AID 984); conditions: LYMP2-016 lymphoblastoid cell viability, qHTS; series mostly up to 92.2 µM;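 also: cells exposed to compound for 24 hours at 37 °C; nearly all actives have a fitted effect of over 55% in size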
# Outline: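 Cytotoxicity was scored by luminescent ATP content (CellTiter-Glo) after 24 h compound exposure at 37 C of a human lymphoblastoid line at 2500 cells/well. Concentration-response data were fitted to the Hill equation for AC50.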
# [13] = qHTS Assay for Identification of Small Molecule Inducers of Hypoxia Response (AID 2120; active = well fitted curve in the direction sought with a large enough effect in the signal ratio, with a control signal flat, not every such curve was filed as active; the % refers to the signal ratio); conditions: hypoxia response reporter cells, beta-lactamase ratio readout; series mostly up to 104 µM
# Outline: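 Induction of beta-lactamase reporter activity was measured in CellSensor HRE-bla ME-180 cells after 17 h compound treatment at 37 degrees C, using CCF4 substrate and the 460nm/530nm emission ratio to derive AC50 values.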
# [14] = qHTS assay for small molecule agonists of the antioxidant response element (ARE) signaling pathway measured by Nrf2-dependant transcriptional activity - cell viability counter screen (AID 720653; active = well fitted curve in the direction sought with a large enough effect in the repeat runs; an effect the other way counts as inactive or inconclusive); conditions: ARE-bla HepG2 viability, CellTiter-Glo ATP luminescence, 16 h; stronger effect = lower value
# Outline: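 ARE-bla HepG2 cells (2,000/well) rested 5 hrs at 37C/5% CO2, then exposed to compounds in DMSO for 16 hrs. Viability was read in the same wells as intracellular ATP by luminescence, 30 min at room temperature after reagent addition.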
# [15] = qHTS assay for cell viability of HEK293 cells (AID 743288); conditions: ATP luminescence (CellTiter-Glo), 18 h, stronger effect = lower value; also: nearly all actives have a fitted effect of over 50% in size
# Outline: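 Total intracellular ATP, measured with a luciferase-coupled reagent, indicates the number of viable HEK293 cells. Exposure to test chemicals lasts 18 h at 37 C in 1,536-well format at 2,000 cells/well.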
# [16] = MultiTox-Fluor Cytotoxicity Assay - LYMP1-003 - Live Cells (AID 962); conditions: LYMP1-003 lymphoblastoid cells, MultiTox-Fluor live-cell protease fluorescence; series mostly up to 92.2 µM;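 also: cytotoxic hits lower the live-cell protease signal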
# Outline: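 Cells plated at 2500 per well and incubated 5 hr; compounds added and incubated 16 hr at 37 C; MultiTox-Fluor reagent added for 60 min at room temperature; fluorescence of liberated AFC measured at 405/510 nm.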
# [17] = Cell Viability - LYMP1-003 - Assay at 24 hr (AID 963); conditions: LYMP1-003 lymphoblastoid cell viability; series mostly up to 92.2 µM
# Outline: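 Acute toxicity in LYMP1-003 lymphoblastoid cells: 24 hr compound treatment at 37 C, ATP measured with CellTiter-Glo after 30 min at room temperature. AC50 derived by fitting the Hill equation to qHTS titrations.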
# [18] = Cell Viability - LYMP2-007 (AID 979); conditions: LYMP2-007 lymphoblastoid cell viability; series mostly up to 92.2 µM;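 also: cells exposed to compound for 24 h before reading; nearly all actives have a fitted effect of over 60% in size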
# Outline: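 Acute toxicity is scored as a concentration-dependent fall in intracellular ATP in human lymphoblastoid cells treated 24 hr at 37 C, measured by luciferase luminescence; Hill-equation modelling yields AC50.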
# [19] = Cell Viability - LYMP2-018 (AID 985); conditions: LYMP2-018 lymphoblastoid cells, viability (qHTS); series mostly up to 92.2 µM;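 also: compound exposure lasted 24 hr at 37 °C; nearly all actives have a fitted effect of over 50% in size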
# Outline: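 Acute cytotoxicity is scored as a concentration-dependent drop in intracellular ATP after 24 hr exposure of the lymphoblastoid line in complete culture medium, measured by luciferase luminescence. Potency is expressed as AC50 from Hill modelling.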
# [20] = Cell Viability - LYMP2-020 (AID 986); conditions: series mostly up to 92.2 µM; also: nearly all actives have a fitted effect of over 55% in size
# Outline: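 Acute cytotoxicity in a human lymphoblastoid line is scored as a concentration-dependent fall in cellular ATP after 24 hr at 37 C in complete medium. The positive control is tetraoctylammonium bromide, and potency is given as Hill-fit AC50.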
Structure (SMILES),Potency [1] [µM],Potency [2],Potency [3] [µM],Potency [4] [µM],Potency [5] [µM],outcome [6],outcome [7],outcome [8],outcome [9],outcome [10],Potency [11],Potency [12],Potency [13],max response [14] [%],max response [15] [%],outcome [16],outcome [17],Potency [18],Potency [19],Potency [20]
Cc1ccc(N)c(N)c1,> 92,9.63 µM (active),> 92,> 92,> 92,inactive,inactive,inactive,inactive,inactive,31.6 µM (active),inactive,inactive,-6.6,-20.1,–,–,–,–,–
Oc1ccc(Cl)c(Cl)c1,> 92,> 92 µM,> 92,> 92,> 92,inactive,inactive,inactive,inactive,inactive,inactive,inactive,inactive,-2.38,7.88,inactive,inactive,inactive,inactive,inactive
CCCCCCCCCCCCCl,> 92,> 92 µM,> 92,> 92,> 92,inactive,inactive,inactive,inactive,inactive,inactive,inactive,inactive,-2.45,-0.903,inactive,inactive,inactive,inactive,inactive
O=Cc1ccc2c(c1)OCO2,> 92,> 92 µM,> 92,> 92,> 92,inactive,inactive,inactive,inactive,inactive,inactive,inactive,inactive,2.8,-0.123,inactive,inactive,inactive,inactive,inactive
Nc1ccccc1-c1ccccc1,> 92,> 92 µM,> 92,> 92,> 92,inactive,inactive,inactive,inactive,inactive,inactive,inactive,inactive,-2.88,3.8,inactive,inactive,inactive,inactive,inactive
Nc1ccc(-c2ccccc2)cc1,> 92,> 92 µM,> 92,> 92,> 92,inactive,inactive,inactive,inactive,inactive,inactive,inactive,inactive,5.56,-6.92,inactive,inactive,inactive,inactive,inactive
Cc1ccc2c(C)cccc2c1,> 92,> 92 µM,> 92,> 92,> 92,inactive,inactive,inactive,inactive,inactive,inactive,inactive,inactive,-2.91,11.2,inactive,inactive,inactive,inactive,inactive
O=[N+]([O-])c1ccc(Cl)c(Cl)c1Cl,> 92,> 92 µM,> 92,> 92,> 92,inactive,inactive,inactive,inactive,inactive,inactive,inactive,inactive,-7.85,8.59,inactive,inactive,inactive,inactive,inactive
ClC=CCl,> 92,> 92 µM,> 92,> 92,> 92,inactive,inactive,inactive,inactive,inactive,inactive,inactive,inactive,-14.4,-11.1,inactive,inactive,inactive,inactive,inactive
N#CCBr,> 92,> 92 µM,> 92,> 92,> 92,inactive,inactive,inactive,inactive,inactive,inactive,inactive,inactive,-10.6,-4.55,inactive,inactive,inactive,inactive,inactive
COc1ccc(C=O)cc1,> 92,> 92 µM,> 92,> 92,> 92,inactive,inactive,inactive,inactive,inactive,inactive,inactive,inactive,7.96,-1.3,inactive,inactive,inactive,inactive,inactive
